# Test results: ChEMBL document CHEMBL3988442, “University of Dundee, Small-Polar-MMV Screening Library” (2021)
# Out of some 48,000 compounds screened, about 13,000 (27%) showed an effect of 50% or more. This is one part of the list.
# Tested on: Wolbachia pipientis
# Assay: Anti-Wolbachia Cell-Based Screen
# Assay type: functional
# Parameters: scale not given: in the data most compounds retested in dose-response had high values
# Settings: 5 µM
row,Structure (SMILES),Percent Effect [%]
1,CC(C)Oc1ccc(C(=O)N2CCCC2c2cnn(C)c2)cn1 (configuration not stated),97.67
2,Cn1cncc1-c1nnc([C@H]2CCN(Cc3ncc[nH]3)C2)o1,-1.708
3,COCCN1CCN(CC(=O)N(C)Cc2ccsc2)CC1C (configuration not stated),9.964
4,O=C(NCC1CC1)C1CCC2(CCN(C(=O)c3ccoc3)CC2)O1 (configuration not stated),90.09
5,O=C(c1ccccn1)C1CCCN(c2nccc(CCC(F)(F)F)n2)C1 (configuration not stated),2e-14
6,COCCN1CC(C(=O)NCc2ccnc(-n3cccn3)c2)CC1=O (configuration not stated),-1.182
7,COc1cccc(C(O)CN2CCN(C(=O)CCC(C)C)CC2)c1 (configuration not stated),-9.64
8,Cc1cc(C(F)(F)F)cc(=O)n1CCCn1cnnn1,-2.026
9,CCc1cnc(N2C[C@@H]3[C@@H](C(=O)NC(C)C)CCS(=O)(=O)[C@@H]3C2)nc1,-2.445
10,CC(=O)N1CCN(Cc2ccc(F)c(C(F)(F)F)c2)CC(O)C1 (configuration not stated),-17.39
11,CN(Cc1cc2c(cc1OC(F)F)OCO2)Cc1nccn1C,-0.8901
12,N#Cc1c(N2CCCN(C3CCOCC3)CC2)nc2ccccn12,-1.844
13,CC(C)Cc1cc(NC(=O)c2ccccc2F)n(C)n1,99.33
14,O=C(CN1CCOCS1(=O)=O)NCc1ccccc1,-2.644
15,Cc1cnc(NCc2csc(C(C)C)n2)nc1-c1cnn(C)c1,93.26
16,CN(C)C(=O)CCNC(=O)Nc1sc2ccccc2c1Cl,-12.49
17,CC(C)(C)CC(=O)N1CC[C@@H]2[C@H](CC1)N(S(C)(=O)=O)CCS2(=O)=O,-4.617
18,Cc1n[nH]c(C)c1-c1cc(-c2cccc(O)c2)nc(N)c1C#N,88.86
19,COc1ncccc1CN1C[C@H]2CCN(c3ccc(C)nn3)C[C@H]2C1.O=C(O)C(F)(F)F,107.5
20,COCCCn1ccc(NC(=O)NCCCn2ccnc2)n1,5.848
21,O=C(O)C(F)(F)F.O=C(c1cnccn1)N1CCN2C[C@H](Oc3cccc(F)c3)C[C@H]2C1,8.036
22,Cc1ccc2cc(CNCCN3CCCC3)c(=O)[nH]c2c1,112.1

row,Structure (SMILES),Percent Effect [%]
1,CN1CCCCC1Cc1nc(Cc2cccc(F)c2)no1 (configuration not stated),9.056
2,Cc1nc(N2CCOCC2)nc(C)c1NS(=O)(=O)c1ccccc1,4.303
3,Cc1cc(NC(C)C(=O)NCC(F)(F)F)nc(-c2ccncc2)n1 (configuration not stated),14.05
4,Cc1ccccc1CNC(=O)N1CCC(n2cncn2)CC1,111.6
5,CCS(=O)(=O)N1CCC2(CCC(N3CCCC3)c3ccccc32)CC1.O=C(O)C(F)(F)F (configuration not stated),6.992
6,Cc1cc(C(=O)N2CCCC(c3nncn3C)C2)no1 (configuration not stated),92.93
7,Cn1ccnc1CN1CCN(Cc2noc(-c3ccccc3)n2)CC1,-3.916
8,CCN(Cc1noc(CC(C)C)n1)Cc1cccc(F)c1O,21.71
9,Cc1nc(CN2CCOCC3(CCN(c4cccnc4)CC3)C2)cs1.O=C(O)C(F)(F)F.O=C(O)C(F)(F)F,4.008
10,Cc1ncnc2c1CCN(S(=O)(=O)C1CC1)CC2,105
11,CC(C)CC(=O)N1CCN(c2cc(N(C)C)cnn2)CC1,10.83
12,Fc1ccc(CN2CCO[C@H]3[C@H](OCC4CC4)CC[C@@H]32)cc1.O=C(O)C(F)(F)F,2.778
13,CS(=O)(=O)NC[C@]12COC[C@H]1CN(C(=O)c1ncccn1)C2,4.055
14,Cc1nnc(C(C)N2CCCN(Cc3ccc(F)cc3)CC2)o1 (configuration not stated),92.55
15,CN(C)C(=O)N1CCC2(CCC(C(=O)N3CCCC3)O2)CC1 (configuration not stated),-25.65
16,N#Cc1ccc(N2CCC3(CCC(=O)N3Cc3ccncc3)CC2)nc1.O=C(O)C(F)(F)F.O=C(O)C(F)(F)F,101
17,COC(=O)c1cccc(S(=O)(=O)Nc2ccc(Cl)c(C(N)=O)c2)c1,-9.655
18,CN(C)C(=O)C1CCCN1C(=O)c1ccc(Cn2ccnc2)o1 (configuration not stated),-6.024
19,Cn1cc(NC(=O)N2CCC(c3ccccc3)CC2)ccc1=O,-11.38
20,Cc1cc(C2CCCN2Cc2nc(-c3ccco3)no2)on1 (configuration not stated),9.843
21,Cn1cc(N2CCC3(CCN(S(=O)(=O)C4CC4)C3)C2=O)cn1 (configuration not stated),-13.56
22,Cc1noc([C@@H]2CC[C@@H]3[C@@H](CCN3S(=O)(=O)c3cccnc3)O2)n1.O=C(O)C(F)(F)F,4.369

row,Structure (SMILES),Percent Effect [%]
1,N#Cc1ccc(OC2CCN(C(=O)c3ccc4c(c3)OCO4)CC2)nc1,-4.84
2,Cc1ccc2c(c1)c(CNC(=O)C1CCN(C(C)C)CC1)nn2C,-24.27
3,COCC(=O)N1CCCC(c2nc(N)ncc2-c2cccc(F)c2)C1 (configuration not stated),111.1
4,O=C(Cc1cccs1)N1CC(c2nc(-c3cnccn3)no2)C1,16.37
5,O=C(O)C(=O)O.c1csc(CN2CC(c3nc(-c4cnccn4)no3)C2)c1,14.88
6,CCS(=O)(=O)N1CC[C@H]2OCC[C@@]2(c2nnc(C)o2)C1,3.137
7,O=C1CC(c2ccncc2)C2(CCN(C(=O)c3ccnnc3)CC2)N1 (configuration not stated),8.485
8,Cc1nc(C)n(CC2CCCN2CCCc2nc3ccccc3o2)n1 (configuration not stated),115.5
9,N#Cc1cccc(S(=O)(=O)NC(=O)COCC(F)(F)F)c1,-9.311
10,Cc1cccc(C(=O)N2CCCn3c(CN4CCCCC4)nnc3C2)c1,-5.352
11,Cc1cc(CN2CC[C@H]3[C@H]2CCN3S(C)(=O)=O)oc1C.O=C(O)C(F)(F)F,-17.79
12,O=C(Nc1ccc2ncccc2c1)C1CC(=O)N(Cc2ccccn2)C1 (configuration not stated),-4.026
13,CN(C)c1ccc(CC(=O)N[C@@H]2CCNC[C@H]2O)cc1,-6.485
14,CN(Cc1ccc(O)cc1)C(=O)NCc1nnc2n1CCCCC2,89.08
15,Cc1cc(NCc2cn(C)nc2-c2cccnc2)n(C)n1,80.93
16,O=C(c1cccnc1-n1cccn1)N1CCN(CC2CC2)CC1,-16.04
17,CCOc1ncccc1NC(=O)NC1CCCN(S(C)(=O)=O)C1 (configuration not stated),87.05
18,CNC(=O)c1cccc(CNC(=O)C2CC(=O)N(CCN(C)C)C2)c1 (configuration not stated),-3.95
19,N#CCCNC(=O)CSc1ccc(F)cc1F,-9.893
20,Cn1cc(-c2nnc3sc(C4CCC4)nn23)cn1,131.8
21,Cc1nc2n(n1)CC(Nc1ncnc3c1CCC3)CC2 (configuration not stated),2.355
22,CCc1noc(CS(=O)(=O)CC=C(C)C)n1,-4.555

row,Structure (SMILES),Percent Effect [%]
1,Cn1c(C(=O)N2CCc3[nH]cnc3C2C(=O)O)ccc1-c1ccccc1 (configuration not stated),10.75
2,COc1ccc(CC(=O)N2CCC[C@@H](N)[C@@H]2c2ccccc2F)cc1.Cl,65.32
3,CC(=O)c1c(F)cccc1NC1CCN(C(=O)CC(C)C)CC1,-2.175
4,CN(C)C(=O)C1CCCN1c1ccnc2ccsc12 (configuration not stated),-11.69
5,O=C1NCCCC1NC(=O)C1(c2cccc(Cl)c2)CCC1 (configuration not stated),-14.19
6,CS(=O)(=O)NC[C@@H]1OC[C@H]2CN(C(=O)c3cnccn3)CC[C@H]21,-5.14
7,CN(CC1(O)CCCN(c2ccccn2)C1)C(=O)Cc1ccsc1 (configuration not stated),-7.252
8,Cn1nc2c(cc1=O)CN(CCCOc1ccc(C#N)cc1)CC2,-8.416
9,CC(C)NC(=O)CCCn1cnc2ccccc2c1=O,103.3
10,CCc1nc2n(n1)CC(NCC(=O)Nc1nccs1)CC2 (configuration not stated),-6.343
11,O=C(NCCCOc1cccnc1)c1cn(Cc2ccccc2F)nn1,-6.028
12,CC(=O)N[C@@H](CC(C)C)C(=O)N1CCC(n2cc(CC(C)C)nn2)CC1,-6.729
13,Cc1ccc2cnn(CCC(=O)NCc3c(C)nn(C)c3C)c2c1,-12.76
14,O=C(O)c1ccccc1-c1ccc(CN2CC(O)C2)cc1,128.6
15,CCc1nnc(C2Cc3ccccc3CN2Cc2cc(C)on2)o1 (configuration not stated),6.832
16,CC(=O)N1CCN(C(=O)c2cnn(-c3ccccc3Cl)c2)CC1,-0.729
17,CC(NC(=O)c1ccoc1)c1ccc2c(c1)CCC(=O)N2 (configuration not stated),97.13
18,COc1ccc2c(c1)CCCC2CC(=O)O (configuration not stated),-1.038
19,Cc1cnn(C2CCCN(C(=O)Cc3cn4ccccc4n3)C2)c1 (configuration not stated),14.59
20,COCC(O)CN(C)C(=O)NC1CCN(S(C)(=O)=O)CC1 (configuration not stated),12.14
21,Cc1ccc(NC2CCN(C(=O)CCC3CCCO3)CC2)nn1 (configuration not stated),-9.533
22,CCOC(=O)C1CN(C(=O)C2CCOCC2)Cc2ncn(CC)c21 (configuration not stated),3.509

row,Structure (SMILES),Percent Effect [%]
1,CCNC(=O)[C@@H]1C[C@H](N)CN1c1cc(CC)nc(N(C)C)n1,116.6
2,Cc1cc(Nc2ncccn2)nc(C2CCCN(CCO)C2)n1 (configuration not stated),168.6
3,CC(C)C(=O)N1CC[C@H]2N(C)CC[C@@]2(C(=O)Nc2cccnc2)CC1.O=C(O)C(F)(F)F.O=C(O)C(F)(F)F,118.9
4,CCc1n[nH]c(C2CN(C(=O)c3ccc4c(c3)CCCC4)CCO2)n1 (configuration not stated),128.9
5,CC(=O)N1CCO[C@@H]2CN(S(=O)(=O)c3ccc(F)cc3)CC[C@@H]2C1,115.5
6,Nc1ncccc1CN1CCCn2nc(CCC(=O)NC3CC3)cc2C1,172.9
7,Cc1ccccc1-c1cc(NC(=O)NC2CC2)n(CCO)n1,-65.06
8,O=C(NC1CC(=O)N(Cc2cccc(F)c2)C1)c1ccncc1 (configuration not stated),2.208
9,Cn1nc(C2CCNCC2)c2c(C(=O)NC3CC3)cc(C3CC3)nc21,128.7
10,CC(=O)N1CCN(c2cc(-n3cnc(C)c3C)nc(C)n2)CC1,-7.107
11,CS(=O)(=O)c1ccc(OCCNCc2cccc(Cl)c2)cc1,6.711
12,O=C(c1ccc2ccccc2c1)C1CCCN(C(=O)Cn2cncn2)C1 (configuration not stated),2.145
13,Cn1cc(C2CN(C(=O)Cc3coc(-c4ccccc4)n3)CCO2)cn1 (configuration not stated),-11.89
14,CC1CCN(c2ncc(C#N)c(N)n2)CC1,102.6
15,COc1ncccc1NC(=O)NC1CCCN(c2ncccn2)C1 (configuration not stated),123
16,CCOCC(=O)N1CCc2c(CN(C)C)nn(C(C)C)c2C1.O=C(O)C(F)(F)F,-22.21
17,CN(c1c(F)cccc1F)S(=O)(=O)c1cc2c(c(C(=O)O)c1)OCCO2,7.763
18,CN(C)c1nc(N)nc(CSCCC(=O)Nc2ccc(F)cc2)n1,-6.74
19,O=C(CCCn1cncn1)NC1(c2ccc(Cl)cc2)CCC1,-16.99
